Measured values from PubChem BioAssay (EPA / NIEHS).
Active and inactive are the calls of the source. The calls were made as follows: active = hit-call score of the fitted dose curve at least 0.9, where 1 is the maximum; inactive = score below 0.9.

Assay: ATG_PXRE_CIS: Attagene CIS-FACTORIAL HepG2 Assay for human Pregnane X Receptor Element (PXRE) (AID 2282957)
Conditions: HepG2 Attagene CIS-FACTORIAL PXRE reporter, mRNA; actives raise or lower the signal
Procedure: ATG_CIS is a cell-based, multiplexed-readout assay that uses HepG2, a human liver cell line, with measurements taken at 24 hours after chemical dosing in a 24-well plate.ATG_PXRE_CIS is one of 52 assay component(s) measured or calculated from the ATG_CIS assay. It is designed to make measurements of mRNA induction, a form of inducible reporter, as detected with fluorescence intensity signals by Reverse transcription polymerase chain reaction (RT-PCR) and Capillary electrophoresis technology.Data from the assay component ATG_PXRE_CIS was analyzed into 1 assay endpoint. This assay endpoint, ATG_PXRE_CIS, was analyzed with bidirectional fitting relative to DMSO as the negative control and baseline of activity. Using a type of inducible reporter, measures of mRNA for gain or loss-of-signal activity can be used to understand the reporter gene at the transcription factor-level as they relate to the gene NR1I2. Furthermore, this assay endpoint can be referred to as a primary readout, because this assay has produced multiple assay endpoints where this one serves a reporter gene function. To generalize the intended target to other relatable targets, this assay endpoint is annotated to the nuclear receptor intended target family, where the subfamily is non-steroidal.
Human liver HepG2 cells are transiently transfected with multiple reporter transcription units (MRTUs) in 6-well plates using FuGene 6 reagent (Roche; 3 ml FuGene/1 mg DNA). The MRTU constructs are regulated by a cis-regulating element (promoter). […] A major difference between the CIS and TRANS system is that in CIS activities of endogenous TFs are measured, whereas the TRANS assay evaluates changes in activities of exogenous, chimeric NR-Gal4 proteins. […] At the end of 24 hour incubation, total RNA was isolated using TriZol reagent (Invitrogen). The isolated RNA is then reverse-transcribed using oligo(dT) primer and Mo-MLV reverse transcriptase (Invitrogen) with DNAse I (Ambion) treatment for 30 min. The one-tenth of the produced cDNA was amplified by PCR using Taq DNA polymerase (Invitrogen) and two reporter sequence-specific primers. The PCR products were fluorescently labeled by primer extension with 6-arboxyfluorescein (6-FAM) 5'-labeled reporter sequence-specific primer (2 min at 95 C, 20 s at 68 C and 10 min at 72 C) and these products were digested with 5U of HpaI (New England Biolabs) for 2h at 37 C. The fragments were purified using Qiaquick PCR columns (Qiagen), analyzed on an ABI 3130xL genetic analyzer (Applied Biosystems) with peak positions identified by using a set of X-rhodamine (ROX)-labeled MapMarker1000 molecular weight standards (BioVentures). The raw capillary electrophoresis data was processed using Attagraph software (Attagene).

Row | Compound | outcome | AC50
1 | O=C(O)CCCCCCCC(=O)O | inactive | 
2 | CC(=O)C(C)=O |  | 26.5 µM (active)
3 | OCc1cccnc1 | inactive | 
4 | CC(=O)Nc1ccc(C)cc1C | inactive | 
5 | C#C[C@]1(O)CC[C@H]2[C@@H]3CCC4=Cc5oncc5C[C@]4(C)[C@H]3CC[C@@]21C |  | 8.09 µM (active)
6 | C=C[C@@H](C)CCC=C(C)C | inactive | 
7 | [Ca+2] | inactive | 
8 | CCCCCCCCCOC(C)=O |  | 49 µM (active)
9 | CCO[Si](CCCS)(OCC)OCC | inactive | 
10 | CCn1c2ccccc2c2cc(N)ccc21 |  | 3.35 µM (active)
11 | COCCCOc1ccnc(CS(=O)c2nc3ccccc3[nH]2)c1C (stereo not given) |  | 6.74 µM (active)
12 | CC(=O)O[C@]1(C(C)=O)CC[C@H]2[C@@H]3C[C@H](C)C4=CC(=O)CC[C@]4(C)[C@H]3CC[C@@]21C |  | 2.76 µM (active)
13 | CCOC(=S)SSC(=S)OCC | inactive | 
14 | c1cc(C(c2ccc(OCC3CO3)cc2)c2ccc(OCC3CO3)cc2)ccc1OCC1CO1 (stereo not given) | inactive | 
15 | CC(=O)[C@H]1CC[C@H]2[C@@H]3CC=C4C[C@@H](O)CC[C@]4(C)[C@H]3CC[C@]12C |  | 3.37 µM (active)
16 | COc1cc(C=O)ccc1OC(=O)C(C)C | inactive | 
17 | CCCCCCCCCCCCCCCC(=O)OC[C@H](O)[C@H]1OC(=O)C(O)=C1O |  | 38.2 µM (active)
18 | C=CCOc1nc(OCC=C)nc(OCC=C)n1 |  | 17.2 µM (active)
19 | CCCCOCCOCCOCCOCCO |  | 27.5 µM (active)
20 | Cc1ccc(C(C)C)cc1O |  | 14.2 µM (active)

Row | Compound | outcome | AC50
21 | Nc1cc([N+](=O)[O-])ccc1O | inactive | 
22 | COc1ccc(NC(=O)CC(C)=O)cc1 | inactive | 
23 | COC(=O)c1ccc(C)cc1 |  | 11.1 µM (active)
24 | OC1OC[C@@H](O)[C@H](O)[C@H]1O (stereo not given in full) | inactive | 
25 | O=C(O)c1ccc(C(=O)O)cc1 | inactive | 
26 | C=C(C)C(=O)NCCCN(C)C | inactive | 
27 | C[C@]12CC[C@H]3[C@@H](CCC4=CC(=O)CC[C@@]43C)[C@@H]1CC[C@@H]2C(=O)CO |  | 1.7 µM (active)
28 | CO[Si](C)(OC)c1ccccc1 |  | 2.95 µM (active)
29 | CCc1ccc(C=O)cc1 | inactive | 
30 | CC(C=O)Cc1ccc(C(C)C)cc1 (stereo not given) |  | 24 µM (active)
31 | CCCCCCCCCCN | inactive | 
32 | CCCCCCCCCCCCN(CCCCCCCCCCCC)CCCCCCCCCCCC | inactive | 
33 | CC(C)(C#N)c1cc(Cn2cncn2)cc(C(C)(C)C#N)c1 |  | 14.8 µM (active)
34 | CCCCCCC#CC(=O)OC |  | 30.5 µM (active)
35 | O=C(Oc1ccccc1)c1ccc(O)cc1 | inactive | 
36 | NC(=O)NC1NC(=O)NC1=O (stereo not given) | inactive | 
37 | O=C(O)C[C@H](O)C[C@H](O)/C=C/c1c(C2CC2)nc2ccccc2c1-c1ccc(F)cc1 |  | 4.9 µM (active)
38 | CCC(C)CCCC(C)(C)O (stereo not given) | inactive | 
39 | C[C@H]1C[C@H]2[C@@H]3CCC4=CC(=O)C=C[C@]4(C)[C@@]3(F)[C@@H](O)C[C@]2(C)[C@@]1(O)C(=O)COP(=O)(O)O | inactive | 
40 | CC(C)(Oc1ccc(CCNC(=O)c2ccc(Cl)cc2)cc1)C(=O)O |  | 25.6 µM (active)
